# Measured values as given in publication PMC9838217, “Structure of SALL4 zinc finger domain reveals link between AT-rich DNA binding and Okihiro syndrome”.
# Residue numbers refer to the chain shown, from its start.
# Target: T1, SALL4 ZFC4 WT (HT-SELEX) (Mus musculus, UniProt Q8BX22 870-940)
# T1 sequence: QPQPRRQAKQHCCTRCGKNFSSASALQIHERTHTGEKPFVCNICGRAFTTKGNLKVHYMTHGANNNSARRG
# Experiment: HT-SELEX; high values mean tight binding
# Settings: protein: recombinant; vector His6-GST; dsDNA, one strand shown
# In short: (§1)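 Up to 6 cycles of selection were run in triplicate. In each, purified recombinant mouse SALL4 zinc finger cluster 4 (residues 870–940, 1 µg) was incubated with library DNA (1.5 µg first cycle, 200 ng later) in 100 µl of 10 mM Tris–HCl pH 7.5, 50 mM NaCl, poly(dI-dC), DTT for 10 min at room temperature, then complexes were captured on Ni2+ beads, washed and PCR-amplified; final pools were MiSeq-sequenced and scanned for 6-mers. Binding signal is each canonical k-mer's read fraction as fold change versus the initial random library.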
row,Sequence,binding signal
1,TAGGAA,1.42 ± 0.0275 fold-change vs cycle 0
2,AAGATA,2.25 ± 0.105 fold-change vs cycle 0
3,GAAACC,0.748 ± 0.0342 fold-change vs cycle 0
4,ATAAGG,1.55 ± 0.0418 fold-change vs cycle 0
5,AACCCC,0.459 ± 0.0283 fold-change vs cycle 0
6,CAAAAA,1.52 ± 0.0617 fold-change vs cycle 0
7,TAGCCA,0.536 ± 0.0328 fold-change vs cycle 0
8,CATGTA,1.28 ± 0.0897 fold-change vs cycle 0
9,CCTCTA,0.817 ± 0.034 fold-change vs cycle 0
10,ACTCAT,1.52 ± 0.0846 fold-change vs cycle 0
11,AATGAT,2.25 ± 0.203 fold-change vs cycle 0
12,AGATAA,2.16 ± 0.129 fold-change vs cycle 0
13,CCGGAA,0.325 ± 0.0139 fold-change vs cycle 0
14,GGAGAC,0.471 ± 0.0075 fold-change vs cycle 0
15,CTTTTA,1.77 ± 0.0546 fold-change vs cycle 0
16,GAAAGA,1.32 ± 0.0648 fold-change vs cycle 0
17,ACTCAA,1.26 ± 0.086 fold-change vs cycle 0
18,AGCCCT,0.343 ± 0.0204 fold-change vs cycle 0
19,ATATCA,2.74 ± 0.247 fold-change vs cycle 0
20,GTTACA,1.35 ± 0.0329 fold-change vs cycle 0

row,Sequence,binding signal
1,GGTTGA,0.753 ± 0.0201 fold-change vs cycle 0
2,GAATCC,0.85 ± 0.00926 fold-change vs cycle 0
3,ACAATA,2.09 ± 0.146 fold-change vs cycle 0
4,AACGCA,0.504 ± 0.0712 fold-change vs cycle 0
5,CGGTAA,0.676 ± 0.0195 fold-change vs cycle 0
6,AACCAC,0.74 ± 0.0275 fold-change vs cycle 0
7,CCTCAA,0.759 ± 0.0289 fold-change vs cycle 0
8,AGCATG,0.713 ± 0.0228 fold-change vs cycle 0
9,CACAGG,0.432 ± 0.00836 fold-change vs cycle 0
10,AGGGCA,0.305 ± 0.031 fold-change vs cycle 0
11,CGTGAA,0.669 ± 0.0388 fold-change vs cycle 0
12,CCCTGA,0.494 ± 0.0131 fold-change vs cycle 0
13,GATGAC,0.865 ± 0.0236 fold-change vs cycle 0
14,TCCGGA,0.375 ± 0.0195 fold-change vs cycle 0
15,TGGTAA,1.41 ± 0.0525 fold-change vs cycle 0
16,AGGATC,0.876 ± 0.0353 fold-change vs cycle 0
17,GAGTTA,1.47 ± 0.0406 fold-change vs cycle 0
18,GCTAAC,0.704 ± 0.0424 fold-change vs cycle 0
19,CACTGA,0.799 ± 0.0339 fold-change vs cycle 0
20,ACTAGC,0.648 ± 0.0227 fold-change vs cycle 0

# Target: T2, SALL4 ZFC4 R900W (HT-SELEX) (Mus musculus, UniProt Q8BX22 870-940, R900W)
# T2 sequence: T1 sequence with R31W
# Experiment: HT-SELEX; high values mean tight binding
# Settings: protein: recombinant; vector His6-GST; dsDNA, one strand shown
# In short: as §1
row,Sequence,binding signal
1,TAGGAA,1.51 ± 0.0439 fold-change vs cycle 0
2,AAGATA,2.22 ± 0.148 fold-change vs cycle 0
3,GAAACC,0.843 ± 0.0163 fold-change vs cycle 0
4,ATAAGG,1.63 ± 0.0717 fold-change vs cycle 0
5,AACCCC,0.547 ± 0.00959 fold-change vs cycle 0
6,CAAAAA,1.38 ± 0.0576 fold-change vs cycle 0
7,TAGCCA,0.614 ± 0.0132 fold-change vs cycle 0
8,CATGTA,1.37 ± 0.0595 fold-change vs cycle 0
9,CCTCTA,0.915 ± 0.0455 fold-change vs cycle 0
10,ACTCAT,1.54 ± 0.0355 fold-change vs cycle 0
11,AATGAT,2.15 ± 0.135 fold-change vs cycle 0
12,AGATAA,2.17 ± 0.195 fold-change vs cycle 0
13,CCGGAA,0.368 ± 0.0111 fold-change vs cycle 0
14,GGAGAC,0.574 ± 0.0262 fold-change vs cycle 0
15,CTTTTA,1.86 ± 0.125 fold-change vs cycle 0
16,GAAAGA,1.52 ± 0.0726 fold-change vs cycle 0
17,ACTCAA,1.42 ± 0.0689 fold-change vs cycle 0
18,AGCCCT,0.423 ± 0.0426 fold-change vs cycle 0
19,ATATCA,2.05 ± 0.0942 fold-change vs cycle 0
20,GTTACA,1.46 ± 0.0565 fold-change vs cycle 0
